FBW7 activator = activators of human E3 ligase FBW7 | normalized activity (activation), % at 26.1 µM | Q969H0 | AlphaScreen FBW7–phospho-cyclin E peptide binding, activator screen | 0.13% of 650,000 active | AID 1259310; in the data active = normalized activity above about 1.9%;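 also: purified mutant Fbw7 with reduced substrate affinity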
GPR151 activ = activates the human receptor GPR151; Q8TDV0; PathHunter beta-arrestin GPR151 cells, luminescence; activation, % at 11.2 µM; 1% of 650,000 active; AID 1508602; in the data active = activation above about 4.9%
Target sequence (Q8TDV0 whole entry, looked up): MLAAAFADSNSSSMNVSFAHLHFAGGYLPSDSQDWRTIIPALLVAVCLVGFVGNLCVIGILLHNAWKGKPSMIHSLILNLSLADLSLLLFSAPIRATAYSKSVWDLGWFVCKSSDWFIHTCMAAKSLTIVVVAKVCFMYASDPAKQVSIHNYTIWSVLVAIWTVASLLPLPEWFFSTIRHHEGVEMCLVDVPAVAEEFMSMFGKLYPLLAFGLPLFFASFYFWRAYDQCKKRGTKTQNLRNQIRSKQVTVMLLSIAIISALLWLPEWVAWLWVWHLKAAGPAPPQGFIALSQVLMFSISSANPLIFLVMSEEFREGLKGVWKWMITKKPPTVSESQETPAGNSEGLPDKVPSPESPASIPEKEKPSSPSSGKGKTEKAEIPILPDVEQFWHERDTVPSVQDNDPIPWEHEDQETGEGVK
TEAD-YAP block = TEAD-YAP interaction inhibition. AID 1259422. 1.4% of 640,000 active. inhibition, % at 9.12 µM. HEK-TIYL cells, TEAD-Gal4/YAP UAS-luciferase luminescence; in the data active = inhibition above about 32%
MITF primary = blocks human microphthalmia-associated transcription factor; 0.91% of 650,000 active; AlphaScreen MITF homodimerization, bead proximity signal; O75030; inhibition, % at 2.6 µM; AID 1259374; in the data active = inhibition above about 50%
Hits are given with their value; – = inactive. Compounds with a hit are over-represented: about 3.5% of the library has one in this group of screens.

SMILES | FBW7 activator | GPR151 activ | TEAD-YAP block | MITF primary
Cc1ccc2nc(C)c(C(=O)N3CCCC3)n2c1 | – | – | – | –
OCCNc1nc(Nc2nccc3ccccc23)nc2c1ncn2-c1ccsc1 | – | – | 58 | –
Cc1noc(C)c1-c1nc(NCc2nc3ccccc3[nH]2)c2ncn(-c3ccsc3)c2n1 | – | – | – | –
NC(=O)c1ccc(N2CCN(S(=O)(=O)c3ccc4ccccc4c3)CC2)c([N+](=O)[O-])c1 | – | – | 45 | –
O=C(Nc1ccc(Oc2ccccc2)cc1)c1ccc(F)c(S(=O)(=O)N2CCCCC2)c1 | – | – | 37 | –
Cc1cc(NC(=O)CSc2nc3ccccc3c(=O)[nH]2)no1 | – | – | 55 | –
COc1cccc(C2=CC(c3ccccc3F)n3nnnc3N2)c1 (stereo not drawn) | – | – | 44 | –
COc1cccc(C2=CC(c3cccc(OC)c3)n3nnnc3N2)c1 (stereo not drawn) | – | – | 56 | –
CC(C)(C)c1csc(NC(=O)c2cccc(F)c2)n1 | – | – | – | –
O=C(/C=C/Nc1ccccc1[N+](=O)[O-])c1ccccc1 | – | – | 67 | –
Cc1onc(-c2ccccc2)c1C(=O)Nc1sc2c(c1C#N)CCC(C)C2 (stereo not drawn) | – | – | – | –
Cc1ccc(C(=O)NCc2nc(-c3ccc(Cl)cc3)no2)c(C)c1 | – | – | – | –
COc1ccc(OC)c(CN2CCN(CC3CC4C=CC3C4)CC2)c1 (stereo not drawn) | – | – | – | –
Fc1ccc(CSc2nnnn2-c2ccc3c(c2)OCO3)c(Cl)c1 | – | – | 51 | –
CC(C)CNC(=O)c1c(O)c2cccc3c2n(c1=O)CCC3 | – | – | – | –
COC(=O)c1cc(Nc2cccc(OC)c2)c2cc(Cl)ccc2n1 | – | – | 37.7 | –
O=C(CNc1ccc2ccccc2c1)N/N=C/c1ccc(O)cc1O | – | – | 39.9 | –
CCN1CCN(CC(=O)c2cc(C)n(-c3cccc(C(F)(F)F)c3)c2C)CC1 | – | – | – | 63.1
O=C(NCc1ccc(C(=O)NCCc2ccccn2)cc1)Nc1ccc(-c2cn[nH]c2)cc1 | 1.9 | – | – | –
Cc1c(N)cccc1-c1nc2ccccc2o1 | – | – | 57 | –
CCS(=O)(=O)N1CCN(C(=O)c2ccncc2)CC1 | – | – | – | –
Cc1ncn(-c2ccc(Nc3ncc4cccc(-n5cccn5)c4n3)cc2)n1 | – | – | 43 | –
O=C(CNC(=O)c1cccc(Br)c1)N/N=C/c1cn[nH]c1-c1ccccc1 | – | – | – | –
N#C/C(=C\c1cc2c(cc1[N+](=O)[O-])OCO2)C(=O)NC1CCCCC1 | – | – | – | –
CN1CCCCC1C(=O)N/N=C/c1c(O)ccc2ccccc12 (stereo not drawn) | – | – | 78 | 84
SMILES | FBW7 activator | GPR151 activ | TEAD-YAP block | MITF primary
O=C(NCCc1ccccc1)c1ccc(OC2CCN(C(=O)c3ccco3)CC2)cc1 | – | – | 83 | –
CCOc1cc(CO)cc(Br)c1OCC(=O)Nc1ccc(OC)cc1 | – | – | – | –
O=C(CSc1nc2sc3c(c2c(=O)n1-c1cccc2ccccc12)CCCC3)Nc1ccc(F)cc1 | – | – | – | –
CCSCCOC(=O)C1=C(C)NC2=C(C(=O)CC(c3cccs3)C2)C1c1ccc(F)cc1 (stereo not drawn) | – | – | – | –
CN1CCN(c2ccc(-c3nc(NCc4ccccc4)c4ncn(-c5ccsc5)c4n3)cc2)CC1 | – | – | – | –
COc1ccc(OCC(=O)Nc2ncc(Cc3ccc(Br)cc3)s2)cc1 | – | – | – | –
CC1CCN(C(=O)CCCN(C)S(=O)(=O)c2ccc3c(c2)C(=O)c2ccccc2C3=O)CC1 | – | – | – | –
CC(C)CC1=NN2C(=N)/C(=C/c3cn(Cc4ccccc4)c4ccccc34)C(=O)N=C2S1 | – | – | – | –
COc1ccc(-c2cc(=O)c3cc(C)ccc3o2)cc1 | – | – | – | –
CCOC(=O)c1c(NC(=O)/C=C/C(=O)O)sc2c1CCCCCC2 | – | – | 35 | –
CC(C)(C)C(=O)Nc1ccc2nn(-c3ccccc3)nc2c1 | – | – | 82 | –
COc1cc(OC)c(C(=O)N(Cc2nc(-c3ccc(Cl)cc3)no2)C(C)C)cc1OC | – | – | – | –
Nc1nnc(SC(CNS(=O)(=O)c2ccc(Cl)cc2)c2ccccc2)s1 (stereo not drawn) | – | – | – | –
O=C1C=C(Nc2ccc(Cl)cc2Cl)CC(c2ccco2)C1 (stereo not drawn) | – | – | 39 | –
N/C(=N\N=C/c1ccc([N+](=O)[O-])cc1)N/N=C\c1ccc([N+](=O)[O-])cc1 | 4.3 | – | – | –
COC(=O)c1c(NC(=O)c2ccc(Cl)cc2)sc2c1CCN(C(C)=O)C2 | 3.3 | – | – | –
CCC(C)(C(=O)NC1CCCC1)N(Cc1ccco1)C(=O)CNC(=O)c1ccccc1 (stereo not drawn) | 2.3 | – | – | –
CCOc1ccc(NC(=O)C2=C(C)NC(=O)NC2c2ccc(Cl)cc2Cl)cc1 (stereo not drawn) | – | – | 40.3 | –
COc1cc(/C=C2/SC(N)=NC2=O)cc(Cl)c1O | – | – | – | –
O=C(CSc1nnc2c(n1)[nH]c1ccccc12)Nc1ccccc1F | – | – | – | –
O=C(CNCc1ccccc1)Nc1ccc(C(=O)N2CCCC2)cc1 | – | – | 44 | –
O=C(Nc1ccc(Nc2cc(-n3ccnc3)ncn2)cc1)c1ccccc1Cl | – | – | 41 | –
COc1ccc(N2CCN(C3CCCN(C(=O)c4nonc4C)C3)CC2)cc1 (stereo not drawn) | – | – | – | –
COc1cc(CN2CCC(N3CCOCC3)CC2)cc(OC)c1OC | – | – | – | –
Cc1cc(/C=C2\SC(=Nc3ccccc3)NC2=O)c(C)n1-c1ccccc1 | – | – | 53 | –
SMILES | FBW7 activator | GPR151 activ | TEAD-YAP block | MITF primary
COc1ccccc1N(CN1CCCC1=O)C(=O)c1cccc(Cl)c1 | – | – | – | –
Cc1cccc(NC(=O)C2C3C=CC4(O3)C2C(=O)N(Cc2ccc(Cl)cc2)C4C(=O)NC2CCCCC2C)c1 (stereo not drawn) | – | – | – | –
O=C1c2ccc(F)cc2C(=O)N1c1ccccn1 | – | – | – | –
CCN1/C(=C/c2ccc3ccc(C)cc3[n+]2CC)Sc2cc(C)c(C)cc21 | – | – | 89 | –
Nc1nc(Nc2ccccc2F)nc2ccccc12 | – | – | 56.9 | –
CS(=O)(=O)NCc1nnc(SCc2ccc(F)cc2)n1-c1ccc(F)cc1 | – | – | – | –
Cc1noc(C)c1-c1nc(NCCOc2ccccc2)c2ncn(C3CCCCC3)c2n1 | – | – | – | –
CCOC(=O)c1sc(N)c(C(=O)Nc2ccccc2OC)c1C | – | – | 54.3 | –
COc1ccc(OC)c(N=C(C)c2c(C)[nH]n(-c3nc4ccccc4s3)c2=O)c1 | – | – | – | –
O=C(NCCc1ccccc1)C1C2C3CCC(C3)C12 (stereo not drawn) | – | – | 58 | –
O=C(O)c1ccc2c(c1)C(=O)N(Nc1ccccc1[N+](=O)[O-])C2=O | – | – | 48 | –
COc1ccc(C(Nc2ccccn2)c2ccc3cccnc3c2O)cc1OC (stereo not drawn) | – | – | 70 | –
COc1cc(C(=O)Nc2cccc(C)c2)cc(OC)c1OC | – | – | – | –
O=C1CCCN1CCCNc1nc(NCCO)c2ncn(C3CCCCC3)c2n1 | 1.9 | – | – | –
